Screening data from PubChem BioAssay.
Hits are enriched below; roughly 7.1% of the tested compounds scored in any of these assays.
MCF10A rerep: inducers of DNA re-replication in MCF 10A breast cells; Potency, µM (titrated, usually from 46.1 µM), for inactives: at the top dose activity, positive = re-replication, usual class: activators; MCF 10A DNA re-replication, Hoechst nuclear intensity, 48 h; 2.9% of 350,000 active; AID 624296; note: % of control where 0% means no effect; nearly all actives have a fitted effect of over 50% in size
SW480 rereplic: induces DNA re-replication in SW480 colon adenocarcinoma cells. Potency, µM (highest dose often 46.1 µM), without a hit: at the top dose re-replication activation, usual class: activators. AID 624297. 1.8% of 340,000 active. SW480 DNA re-replication, Hoechst DNA content imaging, 48 h; note: % of control where 0% means no effect; nearly all actives have a fitted effect of over 55% in size
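Compounds, transferred as 23 nL by pin tool, were incubated with cells for 48 hr; DNA content per nucleus was then quantified by Hoechst staining and fluorescence plate imaging.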
p53 reactivator: re-activators of mutant p53. H1299 p53-A138V BP100-luciferase reporter, luminescence, 24 h. Potency, µM (series often up to 92.2 µM), inactives show top-dose activity change, positive = activation, most hits filed as activators. 0.063% of 320,000 active. AID 504706; note: % of control where 0% means no effect; nearly all actives have a fitted effect of over 45% in size
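p53-null H1299 cells stably carrying temperature-sensitive p53-A138V and a BP100-luciferase reporter were pinned with compounds (4-point, 1:5 series) and held 24 hrs at 37 deg C. Luminescence was read 10 min after detection reagent.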
ELG1 DNA repair: blocks ELG1-dependent DNA repair in HEK293T cells. HEK293T ELG1-luciferase reporter, luminescence, 16 h; DNA damage induced by 5-fluorouridine. Potency, µM (series often up to 46.1 µM), inactives show at the top dose activity change, negative = inhibition, most hits filed as inhibitors. 2.3% of 330,000 active; note: % is set by controls: 0 for no effect and ±100 for the full control effect; nearly all actives have a fitted effect of over 55% in size
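Step one: seed 2,000 cells per well. Step two: pin-transfer compound or DMSO alongside 5-fluorouridine. Step three: incubate 16 hr, 37 °C, 5% CO2. Step four: add ONE-Glo, wait 30 min, read luminescence.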
AT treatment: candidate therapy for ataxia-telangiectasia | F2112 A-T fibroblasts, KAP-1 phosphorylation AlphaLISA; neocarzinostatin DNA damage 30 min before lysis | Potency, µM (series often up to 57.5 µM), for the others: at the top dose activation, hits mostly activators | 0.19% of 320,000 active; note: % of control where 0% means no effect; nearly all actives have a fitted effect of over 45% in size
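hTERT-immortalized A-T patient fibroblasts (F2112), 500 cells/well in OPTI-MEM, 1% FBS, got compounds for 60 min, then NCS for 30 min at 37C. Lysates were then assayed for phospho-KAP-1 by AlphaLISA (anti-pKAP1 donor, anti-KAP1 acceptor beads), 6 hr at 25C.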
ELG1 genotox: genotoxicity induction in ELG1-luciferase HEK293T cells | HEK293T ELG1-luciferase reporter, luminescence, 16 h | Potency, µM (highest dose often 46 µM), for inactives: at the top dose activity change, positive = activation, usual class: activators | 1.3% of 330,000 active | AID 504466; note: % of control where 0% means no effect; nearly all actives have a fitted effect of over 60% in size
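Screening used a luciferase reporter fused to human ELG1 in HEK293T cells. Luminescence was read on a CCD plate imager after 16 hr exposure and 30 min ONE-Glo incubation.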
An asterisk follows results filed as active; ? = inconclusive; · = no result given. Calls come from the whole dose curve; as a rule, active = well fitted curve in the direction sought with a large enough effect; inconclusive = small, poorly fitted or top-dose-only effect, or another doubt; inactive = no such curve, though single readings can be large; an effect the other way counts as inactive or inconclusive. Potency is the fitted concentration of half-maximal effect.

SMILES	MCF10A rerep	SW480 rereplic	p53 reactivator	ELG1 DNA repair	AT treatment	ELG1 genotox
NC(=S)N/N=C/c1ccccc1OCCSc1ccc(Cl)cc1	21µM*	?	3%	?	-1%	0%
CCCc1cc(NCCN(C)C)n2c(nc3ccccc32)c1C#N	18%	2%	·	1%	-2%	-2%
COC(=O)Nc1ccc(OCc2ccccc2)cc1	9%	1%	27%	?	7%	?
N#Cc1c(-c2ccccc2)c(-c2ccccc2)nn(CC(=O)NNC(=O)Nc2ccccc2)c1=O	0.65µM*	2.9µM*	1%	-25%	-7%	-3%
O=C(N/N=C/c1ccc(O)c2ncccc12)c1cccc(Br)c1	18µM*	?	5%	?	-2%	18%
O=C1/C(=C/c2ccncc2)CCC/C1=C\c1ccncc1	3.7µM*	2.6µM*	-9%	?	24%	-23%
O=C(Nc1nc2ccccc2s1)c1cccc(S(=O)(=O)N2CCc3ccccc32)c1	10%	-2%	?	-22%	14%	-1%
CCc1ccc(C(=O)Cc2cc3cccc(OC)c3oc2=O)cc1	-17%	-11%	13%	0%	0%	13%
COc1ccc(C(=O)N(CCc2ccccc2)Cc2ccccc2)cc1S(=O)(=O)N1CCOCC1	6%	0%	-8%	-27%	3%	-7%
COc1ccc(NC(=O)CSc2ccc3c(c2)OCCO3)cc1S(N)(=O)=O	-29%	-4%	1%	-13%	1%	3%
CC(Oc1ccccc1)c1nnc(SCC(=O)NC2CC2)n1C (configuration not stated)	-16%	-4%	0%	25%	-2%	13%
Cc1ccc(OCCNC(=O)c2cccc(S(=O)(=O)NCc3ccccc3)c2)cc1	6.5µM*	6.5µM*	-1%	?	-5%	-5%
CCCS(=O)(=O)NCc1cn2cccc(C)c2n1	2.6µM*	10µM*	10%	11%	-2%	4%
Cc1c(C(=O)Nc2c3c(nn2C(C)(C)C)CS(=O)(=O)C3)cccc1[N+](=O)[O-]	-2%	-10%	-1%	4%	4%	-3%
O=C(CN1CCN(c2ccccn2)CC1)Nc1ccc(F)cc1F	1%	0%	6%	18%	3%	6%
c1ccc(Oc2ccc(-c3ccnc4nc(N5CCOCC5)nn34)cc2)cc1	18µM*	16µM*	-7%	18µM*	1%	-10%
COc1cccc(C(=O)NC2CC3CCC(C2)N3Cc2ccccc2)c1 (configuration not stated)	3%	-3%	?	-6%	-13%	0%
Cc1cccc(C2=NN(c3ccccc3)[C@@H](C(=O)N3CCOC3=O)[C@@H]2c2ccc(Cl)cc2)c1	2.3µM*	26µM*	8%	3%	18%	-1%
CCCCCCCCCCCC(CC1OC(=O)C1CCCCCC)OC(=O)C(CC(C)C)NC=O (configuration not stated)	5.3µM*	13%	·	·	·	·
O=C(c1ccco1)[C@@H]1[C@@H]2C(=O)N(c3ccccc3)C(=O)[C@@H]2C2c3ccccc3C=CN21 (some centres not stated)	-1%	-2%	25%	-20%	0%	-1%
COc1cc(OC)c(-c2oc3ccccc3c(=O)c2O)c(OC)c1	?	16µM*	·	·	·	·
CSc1ccc(S(=O)(=O)NC2CCCCCC2)cc1	9.2µM*	-4%	?	?	11%	2%
O=C(Nc1nc2ccccc2[nH]1)c1cccc(F)c1	?	21µM*	23%	?	0%	2.9µM*
CC1=NN(C(=O)CSCc2ccccc2)C(O)(c2ccc(Cl)cc2)C1 (configuration not stated)	?	-5%	-2%	-13%	0%	-4%
O=C(/C=C/c1cn(-c2ccccc2)nc1-c1cccc(Cl)c1)N1CCN(c2ccccn2)CC1	21%	6%	6%	21µM*	-4%	-20%
SMILES	MCF10A rerep	SW480 rereplic	p53 reactivator	ELG1 DNA repair	AT treatment	ELG1 genotox
Fc1ccc(-c2csc3ncnc(N4CCc5ccccc5C4)c23)cc1	10µM*	17%	-5%	?	6%	-6%
COc1ccc2c(C)cc(N3CCOCC3)nc2c1	16%	-5%	21%	?	1%	8%
COc1ccc(N=C2C(=O)N3c4c(cccc42)C(C)=CC3(C)C)cc1	21µM*	21µM*	6%	0%	-2%	0%
Cc1ccc(N(C(=O)c2csnn2)C(C(=O)NC2CCCCC2)c2ccccn2)cc1C (configuration not stated)	-1%	-7%	-2%	-3%	-2%	1%
O=C(Cn1cnc2c(OCc3ccccc3)ncnc21)NCc1ccccc1	?	15µM*	22%	-8%	11%	-2%
CC1OC2(C)OC(=N)C1(C#N)C(C#N)(C#N)C2c1ccccc1 (configuration not stated)	?	-99%	4%	6%	4%	0%
CCS(=O)(=O)c1ncc(Cl)c(C(=O)Nc2ccc(S(=O)(=O)N3CCC(C)CC3)cc2)n1	1.8µM*	?	-29%	?	-2%	-13%
CN(C)c1oc(-c2ccccc2)nc1C#N	-4%	-9%	-4%	3%	1%	3%
Cc1cccn2c(=O)c3cc(C(=O)NCc4cccnc4)c(=N)n(C(C)C)c3nc12	?	?	-9%	-7%	3%	?
CC1(C)Cc2ccccc2-c2nnc(SCC(=O)N3CCN(c4ccccc4)CC3)n21	28%	6%	-9%	15µM*	-3%	-19%
CCn1c(SCC(=O)NC2(C#N)CCCCC2)nc2ccccc2c1=O	7%	-1%	-10%	-7%	-8%	1%
COc1ccc(C(=O)Nc2ccc3oc(Cc4ccc(Cl)cc4)nc3c2)cc1OC	19%	-7%	3%	21µM*	10%	-24%
Oc1ccccc1-c1cc(-c2ccc3c(c2)OCCO3)n[nH]1	-9%	-2%	?	?	15%	0.37µM*
CCCCCCOC(=O)c1cccnc1	-7%	-11%	·	·	·	·
Cc1cccc(OCC(=O)N/N=C/c2cccn2C)c1	0%	-2%	-2%	2%	-6%	3%
CCn1cc(C(=O)N2CCCC(N3CCN(c4ccccc4C)CC3)C2)cn1 (configuration not stated)	0%	-6%	-3%	0%	-8%	0%
CC(C)[C@H](N[C@@H](C)c1ccccc1)c1c(O)ccc2ccccc12	-6%	38%	4%	-3%	31%	-1%
CN(C(=O)c1cccc(NC(=O)Cc2ccc(NC(=O)C3CCCN(C(=O)C4CCCC4)C3)cc2)c1)C1CCCCC1 (configuration not stated)	?	-22%	·	·	·	·
